From PubChem
HEK293 tox: cytotoxicity in counter-screen for GLP-1R inverse agonists; 410,000 compounds, 0.13% hits; AID 624418; Potency, µM (top dose mostly 38.3 µM), hits mostly inhibitors; HEK293 cAMP-luciferase reporter cells, luminescence, 24 h;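 also: loss of luciferase light is scored as toxicity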
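Luminescence readout: signal drop marks cytotoxicity. Plated cells grew 12 h at 37 °C, 5% CO2, received 23 nL compound for 24 h, then got luciferase reagent, read after 12 min at RT.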
ClpP mod: qHTS Assay for Activators of ClpP; purified B. subtilis ClpP, FRET peptide cleavage, 20 min; Potency, µM (top dose mostly 57.5 µM); 340,000 compounds, 1.9% hits; active = well fitted falling curve with a large enough effect; inconclusive = small, poorly fitted or top-dose-only effect; inactive = no such curve, though single readings can be large or run the other way; also: the source files actives as falling curves though it sought activators and does not explain the sign; nearly all actives have a fitted effect of over 65% in size
Target sequence (P80244 whole entry, looked up): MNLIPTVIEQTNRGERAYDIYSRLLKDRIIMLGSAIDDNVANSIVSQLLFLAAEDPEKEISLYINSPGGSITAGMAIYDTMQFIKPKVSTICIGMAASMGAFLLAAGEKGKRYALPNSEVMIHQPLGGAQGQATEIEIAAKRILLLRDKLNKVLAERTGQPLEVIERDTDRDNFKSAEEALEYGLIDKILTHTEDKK
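Purified B. subtilis ClpP, 10 microg/mL final in Tris/HCl pH8 with KCl, BSA, glycerol and Tween-20, cleaved an Abz/nitrotyrosine-quenched decapeptide. Fluorescence (ex 320, em 430) was read at 0 and 20 min at room temperature. Delta was normalized to 5.8 microM ADEP and DMSO/no-enzyme controls.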
GLP-1R inv ag: acts as inverse agonist at human GLP-1 receptor. P43220. Potency, µM (highest dose often 38.3 µM), usual class: inhibitors. HEK293 GLP-1R CRE-luciferase, luminescence, 24 h; GLP-1R form is constitutively active. 410,000 compounds, 1.6% hits; also: nearly all actives have a fitted effect of over 55% in size
Target sequence (P43220 whole entry, looked up): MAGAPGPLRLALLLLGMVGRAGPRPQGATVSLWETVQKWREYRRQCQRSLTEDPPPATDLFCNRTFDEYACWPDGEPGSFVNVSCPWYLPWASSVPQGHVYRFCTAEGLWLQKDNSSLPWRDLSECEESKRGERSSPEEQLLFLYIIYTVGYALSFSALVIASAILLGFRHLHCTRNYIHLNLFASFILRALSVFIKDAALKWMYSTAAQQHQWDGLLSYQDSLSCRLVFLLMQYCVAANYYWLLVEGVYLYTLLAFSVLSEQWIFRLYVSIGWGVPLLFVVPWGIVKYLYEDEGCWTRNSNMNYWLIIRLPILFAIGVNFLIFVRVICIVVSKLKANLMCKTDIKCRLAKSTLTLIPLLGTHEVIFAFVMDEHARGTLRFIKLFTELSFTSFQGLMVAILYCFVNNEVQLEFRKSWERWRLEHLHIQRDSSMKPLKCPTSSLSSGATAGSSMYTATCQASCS
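Seeding at 200 cells/uL, 12 h culture, 24 hr compound treatment, then luciferase reagent and a luminescence read; cells are HEK293 stably expressing a constitutively active GLP-1R plus cAMP-responsive luciferase.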
GLP1R ag: activates the human GLP-1 receptor. 380,000 compounds, 0.007% hits. HEK293 GLP-1R CRE-luciferase, luminescence, 4-6 h; cells express a hypersensitive GLP-1R form. AID 624172. Potency, µM (top dose mostly 45.6 µM), usual class: activators
ClpP validation: validation of B. subtilis ClpP protease hits (inhibitors) | 470 compounds, 40% hits | purified B. subtilis ClpP, FRET-FV substrate cleavage, 20 min | Potency, µM (series often up to 57.5 µM), most hits filed as inhibitors | shares compounds with ClpP mod; also: nearly all actives have a fitted effect of over 70% in size
A number is an active result; . = inactive; ? = inconclusive; / = no result shown; ! = a repeat was not active; [ ] = another dose, or the depositor's remark. Rows were chosen to be rich in hits. Some 3.2% of all compounds tested hit in one or more screens of this group. Unless noted, calls follow the shape of the dose curve; as a rule, active = well fitted curve in the direction sought with a large enough effect; inconclusive = small, poorly fitted or top-dose-only effect, or another doubt; inactive = no such curve, though single readings can be large; an effect the other way counts as inactive or inconclusive.

SMILES | HEK293 tox | ClpP mod | GLP-1R inv ag | GLP1R ag | ClpP validation
Cc1cccc(N2CCN(C(=O)c3cn(C4CCCCC4)c(=O)c4c3c3ccccc3n4C)CC2)c1C | . | 8.9µM | ? | / | .
CCCCCNC(=O)C(c1ccc(-c2ccccc2)cc1)n1c(=O)c(-c2cc3ccccc3[nH]2)nc2ccccc21 (centres undefined) | . | . | . | / | .
CCCS(=O)(=O)c1nc(S(=O)(=O)c2ccc(C)cc2)c(NCc2ccccc2)s1 | . | . | . | / | /
Cc1nnc(SCc2ccccc2Cl)c2cc3sccc3n12 | . | . | . | / | /
CC(=O)N1CCC(N(Cc2ccco2)C(=O)Nc2ccc(Br)cc2F)CC1 | . | . | . | / | /
O=C(Nc1ccc2nc(SCC(=O)N3CCc4ccccc43)sc2c1)c1ccc(F)cc1 | . | . | . | / | 24µM
CC(=O)Nc1ccc(S(=O)(=O)Nc2nc3ccccc3nc2Nc2ccc3ccccc3c2)cc1 | . | 3.5µM | . | . | ?
Cc1ccc(NC(=O)c2oc3ccccc3c2NC(=O)Cc2ccccc2)cc1 | . | . | . | . | ?
Cc1ccc(C(=O)Nc2cccc(-c3nc4ccccc4o3)c2)c(Cl)c1 | . | . | . | / | ?
CNC(=O)c1c(C)[nH]c(=S)c(C#N)c1-c1ccco1 | . | . | . | . | /
c1ccc(-c2ccc(-c3cn4c(n3)CCC4)cc2)cc1 | . | 2.8µM | ? | . | 22µM
CN(C)S(=O)(=O)c1ccc(C(=O)Nc2nc(-c3cc4ccccc4o3)cs2)cc1 | . | . | ? | . | .
COc1ccc(CCNc2cc(C)nc3c(-c4ccc(Cl)cc4)cnn23)cc1OC | . | 8.9µM | ? | . | 24µM
Cc1cc(NCc2ccccn2)nc2ccccc12 | . | ? | . | . | /
COC(=O)c1cc2oc3ccccc3c2n1Cc1ccc(C)cc1 | . | . | . | / | /
Cc1cc2n(n1)C(c1ccc3c(c1)OCO3)Nc1c(C)cccc1-2 (centres undefined) | . | . | . | . | /
CCOc1ccc(-n2nc3ccc(NC(=O)c4ccc5c(c4)OCCO5)cc3n2)cc1 | . | 8.9µM | . | . | ?
CCc1cc(N2CCOCC2)cc2c1[nH]c1ccccc12 | . | 10µM | ? | . | 17µM
COCCCNC(=O)CC(NS(=O)(=O)c1ccc(C)cc1)c1ccco1 (centres undefined) | . | 3.2µM | . | . | .
Cc1cccc(-n2c(=O)[nH]c3c(C(N)=O)nc(CC(C)C)nc32)c1 | . | 10µM | . | . | 4.9µM
CCCNC(=O)c1ccc(-c2nc3ccccc3s2)s1 | . | 2.82µM | ? | . | 24.3µM
CN(C)CCCN(C(=O)COc1ccccc1)c1nc2ccc(F)cc2s1 | . | . | ? | . | /
COc1ccc(S(=O)(=O)N2CCOC23CCN(S(=O)(=O)c2cccs2)CC3)cc1 | . | . | . | . | /
O=C(NCc1ccccc1)C(c1ccc(C(F)(F)F)cc1)n1c(=O)c(-c2cc3ccccc3[nH]2)nc2ccccc21 (centres undefined) | . | . | 4.47µM | / | .
O=C(NCc1ccccc1)C(c1cccc2ccccc12)n1c(=O)c(-c2cc3ccccc3[nH]2)nc2ccccc21 (centres undefined) | . | . | ? | / | .
SMILES | HEK293 tox | ClpP mod | GLP-1R inv ag | GLP1R ag | ClpP validation
CCc1cc(=O)oc2cc(C)c3c(-c4ccc(F)cc4)coc3c12 | . | ? | . | / | /
COc1ccc(NC(=O)c2ccco2)cc1NC(=O)c1cc2ccccc2o1 | . | . | . | . | 19µM
O=C(Nc1cccc(-c2cn3ccccc3n2)c1)c1cc2ccccc2oc1=O | . | . | . | . | .
Cn1c(SCc2cc(=O)c3cc(Cl)ccc3[nH]2)nnc1-c1ccccc1 | . | . | . | / | /
CC(=O)c1ccc(NC(=O)CSc2nc(C3CC3)nc3ccccc23)cc1 | ? | . | . | . | /
C[C@@H]1[C@@H](Sc2ccccc2)CC(=O)O[C@@H]1c1ccc(-c2ccccc2)cc1 | . | . | ? | . | /
Cc1ccc(Cl)cc1NC(=O)CCc1c(C)nc2c3cccnc3nn2c1C | . | 3.55µM | . | / | 19.3µM
Cc1cccc(CNC(=O)c2ccc3c(c2)c(C)c(C)n3Cc2ccccc2)c1 | . | . | ? | / | /
COc1ccc(-c2cc(C(=O)N(C)CC(=O)Nc3cccc(F)c3)c3ccccc3n2)cc1 | ? | 6.3µM | ? | . | 24µM
O=C(Nc1cccc(Br)c1)c1cc(S(=O)(=O)N2CCCCC2)c[nH]1 | . | . | . | / | .
COc1cccc2c1cc1c(=O)n(CC(=O)N3CCN(c4ccccc4F)CC3)nc(C)n12 | . | 7.9µM | . | / | 3.1µM
O=C(Nc1ccccc1Cl)c1cc2c(-c3ccccc3)nn(-c3ccccc3)c2s1 | . | ? | . | . | 19.3µM
Fc1cc(F)c2nc(Nc3nc4cc5c(cc4s3)OCO5)sc2c1 | . | 8.9µM | ? | . | ?
CCOc1ccc2nc(-c3ccccc3)[nH]c2c1 | ? | 7.1µM | ? | . | 6.9µM
O=C(Cn1c(=O)sc2ccccc21)NCCOc1ccccc1F | . | 7.9µM | . | . | .
c1ccc2nc(-c3ccc(N4CCOCC4)cc3)ccc2c1 | . | . | . | . | .
O=S(=O)(c1ccccc1)N1CCC2(CC1)OCCN2S(=O)(=O)c1cccs1 | . | . | . | . | .
CCOc1ccc2nc(NCCNC(=O)Nc3ccccc3)c(C#N)cc2c1 | . | . | ? | . | /
COC(=O)c1ccc2c(=O)n(CCCCCC(=O)N3CCN(c4ccc(Cl)cc4)CC3)c(=O)[nH]c2c1 | . | . | . | / | /
CCOc1ccc(NC(=O)c2cc3c(-c4ccccc4F)nn(C)c3s2)cc1 | . | . | . | / | ?
COc1ccc2c(c1)CCc1c(C(=O)Nc3cc(C)n(Cc4ccc(Cl)cc4)n3)noc1-2 | . | . | . | . | .
O=C(Nc1ccc(NC(=O)c2cc3ccccc3o2)cc1)c1ccco1 | . | / | . | . | /
Cc1cc2n(n1)C(c1cn(-c3ccccc3)nc1C)Nc1c(C)cccc1-2 (centres undefined) | . | 8.9µM | . | . | 27µM
Cc1ccc2nc(-c3ccc(-c4cccc(Cl)c4)cc3)c(NCc3ccccc3)n2c1 | . | . | . | . | /
Cn1cc(CN2CCN(c3ncccn3)CC2)c(-c2cccc(Cl)c2)n1 | .[7.66 µM] | . | .[7.66 µM] | . | .
COc1c(C)cccc1C(=O)Nc1ccc(-c2nc3ccccc3s2)c(Cl)c1 | . | 7.9µM | . | / | .
COc1ccc(-n2c(-c3cccc(OC)c3)nc(=S)c3c2CCCC3)cc1 | . | . | . | . | .
O=C(c1cnn(C(=O)c2ccccc2)c1)c1ccccc1O | . | . | . | . | .
CCOC(=O)C1CCCCN1C(=O)c1oc2c(Cl)cc(C)cc2c1C (centres undefined) | . | . | ? | . | .
COc1ccc(OC)c(-c2noc(CSc3nnc(-c4ccccc4)n3-c3ccccc3)n2)c1 | . | . | . | / | /
